# Results published in PubChem BioAssay AID686979 (National Center for Advancing Translational Sciences (NCATS), 2013).
# “And” between values parts separate entries of the source, which are not always exact repeats. Equal values may be shown once. The whole screen tested about 420,000 compounds, of which about 50,000 (12%) were called active. A call without a number means that no potency is given here. Inconclusive results (about 26%) are left out. Calls follow the shape of the dose curve; as a rule, active = well fitted inhibition curve with a large enough effect; inconclusive = small, poorly fitted or top-dose-only effect; inactive = flat fitted curve, though single readings scatter. This excerpt belongs to a sample that is enriched for actives.
# Experiment: qHTS for Inhibitors of human tyrosyl-DNA phosphodiesterase 1 (TDP1): qHTS in cells in presence of CPT; also: nearly all actives have a fitted effect of over 55% in size
# Conditions: chicken DT40 Tdp1-/-;hTDP1 cells + 20 nM CPT, ATP luminescence, 48 h; series mostly up to 46.2 µM
# Outline: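 Chicken DT40 Tdp1-/- cells complemented with human TDP1, 400 cells/well, exposed to compounds plus 20 nM camptothecin for at least 48 h at 37 C; viability read as ATP content by CellTiter-Glo luminescence.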
# Potency is read from the fitted curve at half-maximal effect.
row,SMILES,Potency
1,CCc1cccc(NC(=O)CCNS(=O)(=O)c2cccc3nonc23)c1,inactive
2,Cc1ccccc1-n1nnnc1SCCCC(=O)c1ccc(F)cc1,inactive
3,O=C(Nc1ccc(OCC(=O)N2CCOCC2)cc1)c1cc(F)c(F)cc1Cl,inactive
4,CCOC(=O)C(C)Oc1cccc2c(=O)n(CC(=O)N3CCc4ccccc43)ccc12 (configuration not stated),inactive
5,O=C(Oc1ccccc1Cl)c1ccc(N2CCOCC2)c([N+](=O)[O-])c1,inactive
6,COc1ccc(CCNC(=O)COC(=O)Cc2cc(OC)c(OC)c(OC)c2)cc1,inactive
7,COc1cccc2cc(-c3nc(Cl)c4c5c(sc4n3)CC(C)CC5)c(=O)oc12 (configuration not stated),inactive
8,COc1ccc(F)cc1C(=O)C1CCCN(C(=O)CCc2ccccn2)C1 (configuration not stated),16.4 µM (active)
9,COc1ccc(NC(=O)CN(C)C(=O)c2cc(C)oc2C)cc1,inactive
10,CCC1CCC/C1=N\NC(=O)c1ccc(Cl)cc1 (configuration not stated),inactive
11,O=C1OC(c2ccc(Cl)cc2)=N/C1=C\c1cccnc1,inactive
12,CCOc1ccc(S(=O)(=O)N2CCC(C(=O)NCc3ccccn3)CC2)cc1Cl,inactive
13,COc1ccccc1C(=O)Nc1ccnn1C1CCN(Cc2cnn(C)c2)CC1,inactive
14,COc1ccccc1C(=O)Nc1ccc(C)c(S(=O)(=O)N2CCCCC2)c1,20.6 µM (active)
15,O=[N+]([O-])c1ccc(COc2ccccc2CN2CCOCC2)cc1,23.1 µM (active)
16,COc1ccc(OCC(=O)N2CCN(C(=O)COc3ccccc3)CC2)cc1,inactive
17,Cn1c(SCC(=O)N2CCCCC2)nc2c(c1=O)SCC2,inactive
18,NS(=O)(=O)c1ccc(NC(=O)COC(=O)c2ccc(Cl)nc2)cc1,inactive
19,CCOc1ccc(/C(O)=C2\C(=O)C(=O)N(c3ccc(OC)cc3)C2c2ccccc2[N+](=O)[O-])cc1 (configuration not stated),inactive
20,Cc1ccc(S(=O)(=O)N[C@H]2CCC[C@@H]2O)cc1,inactive
21,Nc1nc2ncccn2c1-c1ccccc1,inactive
22,Oc1ccc(Br)cc1C=Nc1ccc2[nH]ncc2c1,inactive
23,Cc1cccc(-c2nc(SCc3ccc(Br)cc3)n3[nH]c(=O)cc3n2)c1,16.4 µM (active)

row,SMILES,Potency
1,O=C(O)CCCCCCCCCC[n+]1ccccc1,inactive
2,O=C(c1ccccc1Cl)N(Cc1ccccc1F)N1C(=O)CCCC1=O,inactive
3,CCC(C)CN1CCC(CO)(Cc2ccccc2Cl)CC1 (configuration not stated),inactive
4,Cc1ccc(-c2nnc(CN3CCN(C)CC3)o2)cc1,inactive
5,CC(C)CC(O)C1CCN(C(=O)CCc2nnc(-c3ccc4c(c3)OCO4)o2)CC1 (configuration not stated),inactive
6,Cc1cccc(C(=O)c2cccc(C)c2)c1,inactive
7,O=C1CC[C@H](O)CCN1[C@H](CSc1ccc(Br)cc1)Cc1ccccc1,11.2 µM (active) and 14.6 µM (active)
8,COc1ccc(-n2c(SCC(=O)NCc3cccs3)nnc2-c2ccoc2C)cc1,inactive
9,COc1cc(CNCc2cccs2)cc(Br)c1OC,inactive
10,CCC1(c2ccccc2)NC(=O)N(CC(=O)c2ccc3c(c2)OCO3)C1=O (configuration not stated),inactive
11,Cc1nc2ccccn2c(=O)c1NC(=O)c1ccc(Br)o1,inactive
12,CCCn1c(=N)n(CC(O)COc2ccccc2OC)c2ccccc21 (configuration not stated),11.6 µM (active)
13,COC(=O)C1[C@H]2SC(C)(C)C(C(=O)OC)N2C(=O)N1Cc1nc2ccccc2s1 (some centres not stated),inactive
14,CCCCCn1c(=O)c(C(=O)OCC)c(Cl)c2ccccc21,inactive
15,O=c1cnnc(Nc2ccccc2F)[nH]1,inactive
16,Cc1nc(N)[nH]c(=O)c1Oc1cccc(C(F)(F)F)c1,inactive
17,COc1ccc([C@H]2CC(=O)C=C(c3ccc(C)cc3)C2)cc1,inactive
18,COc1ccc(-c2c(-c3ccc(OC)cc3O)nc(C)nc2C(F)(F)F)cc1,inactive
19,CCCCOc1ccc(C(=O)NCC(=O)OCC(=O)N2CCN(S(=O)(=O)c3ccc(C)cc3C)CC2)cc1,inactive
20,Cc1[nH]c2ccccc2c1/C=C(/C#N)C(=O)NC(C)C,inactive
21,CCOc1cc(C2C(C(=O)Nc3ccc(OC)cc3)=C(C)Nc3nc(SC)nn32)ccc1O (configuration not stated),inactive
22,COc1ccc(Cc2nc(-c3ccccn3)no2)cc1OC,inactive
23,CCOc1ccccc1NC(=S)N1CCN(c2cccc(C)c2C)CC1,11.6 µM (active)

row,SMILES,Potency
1,CCOc1ccc(C(=O)CCN2CCOCC2)cc1,3.26 µM (active)
2,COc1cccc(NC(=O)COc2cccnc2[N+](=O)[O-])c1,inactive
3,CCN1CCN(CCCNC(=O)c2ccc3c(c2)sc2nc(-c4ccc(OC)cc4)cn23)CC1,0.92 µM (active)
4,CC(C)Cc1ccc(-c2cc3nc(NCc4cccc(Cl)c4)ccn3n2)cc1,20.6 µM (active)
5,C/C(=N\NC(N)=S)c1ccncc1,inactive
6,COC(=O)c1cc2nc(-c3ccccc3)cc(C(F)(F)F)n2n1,inactive
7,Cc1[nH]nc(-c2ccc(OCc3cnn(-c4ccccc4)c3)cc2O)c1Oc1ccc(Cl)cc1,18.4 µM (active)
8,CCOCCCn1c(SCC(=O)Nc2ccc(CC)cc2)nc2ccccc2c1=O,14.6 µM (active)
9,CCCNC(=O)c1cc(C2CCCCN2S(=O)(=O)c2ccc(C#N)cc2)on1 (configuration not stated),inactive
10,CCOC(=O)CSc1nc2ccc(C)cc2[nH]1,inactive
11,Cc1sc2ncnc(SCC(=O)NC3CCS(=O)(=O)C3)c2c1C (configuration not stated),inactive
12,Cc1csc(SCC(=O)Nc2ccc(C)c(S(=O)(=O)N(C)C)c2)n1,inactive
13,COc1ccc(S(=O)(=O)N2CCCC(C(=O)N3CCN(C)CC3)C2)cc1C (configuration not stated),inactive
14,CCOC(=O)N1CCC(NC(=O)Cn2cc3c(n2)CCCCC3)CC1,inactive
15,N#CC1(NC(=O)COC(=O)CCN=C2NS(=O)(=O)c3ccccc32)CCCCC1,inactive
16,Cc1ccc(S(=O)(=O)NC2(C(F)(F)F)NC(=O)N(CCc3ccccc3)C2=O)cc1 (configuration not stated),inactive
17,CSCC[C@H](NC(=O)OC(C)(C)C)C(=O)N/N=C/c1cc2ccc(C)cc2nc1Cl,inactive
18,CCn1nc(C(=O)NNC(=O)C2CSC3(C)CCC(=O)N23)c2ccccc2c1=O (configuration not stated),inactive
19,Cc1noc(C)c1S(=O)(=O)Nc1cc(C(F)(F)F)ccc1N1CCOCC1,inactive
20,O=C(c1cccs1)N(Cc1cc2ccccc2[nH]c1=O)CC1CCCO1 (configuration not stated),inactive
21,O=C(Cn1nc([N+](=O)[O-])nc1Br)NC1CCCCC1,inactive
